This excerpt belongs to a sample that is enriched for hits.
Shiga inhibitor: Shiga toxin inhibition. inhibition, % at 38.7 µM. Vero cells, Shiga toxin protein synthesis inhibition reporter. 290,000 tested, 9.2% active; in the data active means inhibition mostly above about 28%, no sharp cut-off; inactive means mostly below about 43%
SARS PLpro yeast: SARS-CoV PLP inhibition in yeast. S. cerevisiae expressing SARS-CoV PLpro, growth rescue. Potency, µM (top dose mostly 32.9 µM), usual class: activators. 330,000 tested, 0.19% active. AID 485353; calls by dose curve; further: nearly all actives have a fitted effect of over 55% in size
AmpC detergent: blocks E. coli AmpC beta-lactamase in detergent assay. Potency, µM (titrated, usually from 114 µM), usual class: inhibitors. AID 485294. AmpC hydrolysis of nitrocefin, absorbance 480 nm, 0.01% Triton. P00811. 370,000 tested, 0.041% active; further: nearly all actives have a fitted effect of over 25% in size
Target sequence (P00811 whole entry, looked up): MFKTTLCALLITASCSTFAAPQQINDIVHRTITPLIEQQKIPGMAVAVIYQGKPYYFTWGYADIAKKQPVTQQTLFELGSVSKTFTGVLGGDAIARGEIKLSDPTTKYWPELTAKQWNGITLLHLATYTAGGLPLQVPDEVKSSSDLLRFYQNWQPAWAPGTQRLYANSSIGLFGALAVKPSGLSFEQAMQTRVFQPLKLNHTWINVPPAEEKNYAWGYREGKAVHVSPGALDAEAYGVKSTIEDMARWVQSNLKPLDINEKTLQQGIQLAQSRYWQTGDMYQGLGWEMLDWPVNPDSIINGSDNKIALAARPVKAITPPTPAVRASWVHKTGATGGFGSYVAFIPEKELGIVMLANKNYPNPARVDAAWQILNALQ
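AmpC (5.3 nM in the dispensed reagent) in 20 mM phosphate pH 7.0 with 0.01% (detergent screen) or 0.0001% Triton X-100 was preincubated with compounds for 15 min at room temperature. Nitrocefin was then added from an 800 uM solution, and hydrolysis was followed at 480 nm.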
AMA1 RON2 block: AMA1-RON2 (P. falciparum) interaction inhibition | AlphaScreen AMA1-biotinylated RON2 peptide binding | Potency, µM (doses to about 58.2 µM), hits mostly inhibitors | 360,000 tested, 0.2% active; further: nearly all actives have a fitted effect of over 45% in size
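AMA1 (3D7) with his tag at 25 nM final met compounds first, then biotinylated RON2 peptide at 25 nM; detection used donor plus acceptor beads, 10 µg/mL apiece, read by AlphaScreen after 30 min at room temperature.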
AmpC no deterg: inhibitors of E. coli AmpC beta-lactamase without detergent. P00811. Potency, µM (series often up to 57.1 µM), most hits filed as inhibitors. 330,000 tested, 0.52% active. AmpC nitrocefin hydrolysis, absorbance 480 nm, 0.0001% Triton; further: nearly all actives have a fitted effect of over 20% in size
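20 mM phosphate pH 7.0 + 0.01% (detergent screen) or 0.0001% Triton X-100; 5.3 nM AmpC reagent; cpd preinc 15 min RT; nitrocefin (800 uM stock) to start; A480 q20 s × 4 min; Activity was normalised to no-enzyme and no-compound control wells.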
Cycloheximide cs: counter-screen hit for Shiga toxin inhibitors, cycloheximide; cell reporter, cycloheximide protein synthesis inhibition counterscreen; max response, %; 300,000 tested, 12% active; AID 2314; in the data active means max response mostly above about 13%, no sharp cut-off; inactive means mostly below about 14%; further: read at 38.3 µM for the half of the compounds with a filed dose
Of the large screens only hits and unclear results are named; the others gave an inactive call; ! = not confirmed by another sample. Unless noted, the call rests on the fitted dose curve; in most records, active means well fitted curve in the direction sought with a large enough effect; inconclusive means small, poorly fitted or top-dose-only effect, or another doubt; inactive means no such curve, though single readings can be large; an effect the other way counts as inactive or inconclusive.

CC1(C)COC(c2ccccc2Cl)OC1	none (no result: Shiga inhibitor, SARS PLpro yeast, AmpC detergent, AmpC no deterg, Cycloheximide cs)
O=C1COCC(=O)N1CCc1c[nH]c2ccccc12	none
Cc1ccc(OCCNc2cc(N3CCN(CCO)CC3)ccc2[N+](=O)[O-])cc1C	none
COCc1nnc(NC(=O)c2ccc(S(=O)(=O)N(C)c3ccccc3)cc2)o1	AmpC detergent inconclusive, AmpC no deterg 40µM
COc1ccc(/C=C/C(=O)c2oc3ccc(F)cc3c2C)cc1	AmpC detergent inconclusive
O=C1C2C3CCC(C3NCc3ccccc3)C2C(=O)N1Cc1ccccc1 (centres undefined)	none
O=C1NC(=O)N(Cc2ccccc2)C(=O)/C1=C\N1CCCc2ccccc21	SARS PLpro yeast inconclusive, Cycloheximide cs 28
Nc1c(C(=O)NC2CC2)sc2nc3c(c(-c4ccco4)c12)CC/C3=C/c1ccco1	none
Cc1cnc(NC(=O)[C@H](C)N2C(=O)C3CCCCC3C2=O)s1 (some centres undefined)	none
COc1cccc(/C=C2\Oc3cc(OCC(=O)N4CCCCC4)ccc3C2=O)c1OC	Shiga inhibitor 45
Cc1ccc(NC(=O)/C(C#N)=C/c2ccccc2C(F)(F)F)cc1	Cycloheximide cs 26.6
Cc1sc(NC(=O)c2ccc(Br)s2)c(C(N)=O)c1C	Shiga inhibitor 69, Cycloheximide cs 51
CCCN(CC(=O)Nc1ccccc1C)C(=O)c1ccc(COc2ccccc2)cc1	Shiga inhibitor 85, Cycloheximide cs 30
N/C(=N\OC(=O)CC1CCCCC1)c1ccc([N+](=O)[O-])cc1	Cycloheximide cs 18
O=C(CSc1nnc2sc3ccccc3n12)c1ccco1	Shiga inhibitor 100, Cycloheximide cs 40
Cc1ccnc(NS(=O)(=O)c2ccc(NC(=O)CCS(=O)(=O)c3ccccc3)cc2)n1	none
CCn1cc(C2=NC(C)(C)CO2)c2ccccc21	none
COc1ccc(C(c2c(C)[nH]n(C(N)=S)c2=O)C(C#N)C#N)cc1 (centres undefined)	none
Cc1ccc(N(C(=O)Nc2ccccc2)C2=NCC(C)S2)cc1 (centres undefined)	Shiga inhibitor 91, AmpC no deterg inconclusive, Cycloheximide cs 23
COc1ccc(-c2sc3ccc(N4CCOCC4)cc3c2C#CC(C)(C)O)cc1	none (no result: Shiga inhibitor, Cycloheximide cs)
COc1cc(/C=N/OCC(=O)NC23CC4CC(CC(C4)C2)C3)ccc1OCc1ccccc1	Shiga inhibitor 101, Cycloheximide cs 36
Cc1cccc(NC(=O)c2ccc(Cl)c(S(=O)(=O)N3CCCC3)c2)n1	Shiga inhibitor 59, Cycloheximide cs 54
c1ccc(-c2cc(N3CCCCCC3)n[nH]2)cc1	Shiga inhibitor 151, Cycloheximide cs 48
O=C(COC(=O)c1ccccc1Nc1ccccc1)NCc1ccco1	Cycloheximide cs 16
CN1CCCC(OC(=O)c2ccc(Cl)cc2)C1 (centres undefined)	none
CCC1CCCCN1C(=O)CCCOc1ccccc1 (centres undefined)	Cycloheximide cs 44
CCN(Cc1nc(-c2cccc(Cl)c2)no1)CC1CCCO1 (centres undefined)	Cycloheximide cs 13
CCCOc1ccc(-c2c(C(=O)N/N=C(\C)c3ccncc3)nnn2-c2nonc2N)cc1	none
CC(C)OP(=O)(OC(C)C)C(Nc1ccccc1)c1ccc2c(c1)OCO2 (centres undefined)	none
COc1cc2c(cc1NC(=O)C(C)Sc1ccc(C)cc1)oc1ccccc12 (centres undefined)	none
Clc1ccc(SCc2nc3ccccc3[nH]2)cc1	Shiga inhibitor active, Cycloheximide cs 49
C/C(=N/NC(=O)c1ccc(Br)o1)c1cccs1	Shiga inhibitor 123, Cycloheximide cs 50 (no result: SARS PLpro yeast)
Cc1cc(OCc2cc(C(=O)N(C)C3CCOC3)no2)cc(C)c1Cl (centres undefined)	Shiga inhibitor 77.6, Cycloheximide cs 48.9
CC1(C)Cc2nc3sc4c(=O)n(CC(=O)NCc5ccco5)cnc4c3cc2CO1	Shiga inhibitor 69, AmpC detergent inconclusive, Cycloheximide cs 26
COc1ccc(NC(=O)C2=C(C)Nc3c(C(=O)Nc4ccc(C)cc4)cnn3C2c2cccc(Cl)c2)cc1 (centres undefined)	none (no result: Shiga inhibitor, SARS PLpro yeast, AMA1 RON2 block, AmpC no deterg, Cycloheximide cs)
O=C(Cc1ccccc1)Nc1ccccc1C(=O)N1CCN(c2ccccc2)CC1	AmpC detergent inconclusive
Cc1ccc(SCc2nc3ccccc3[nH]2)cc1	Shiga inhibitor 130, Cycloheximide cs 45
Cc1ccc(-c2nnc(-c3ccccc3)o2)cc1	Shiga inhibitor 49, Cycloheximide cs 49
CN(CCCCN1CCOCC1)Cc1nc(-c2ccc3c(c2)OCO3)no1	Cycloheximide cs 9.5
c1cc2c(cnc3cscc32)s1	Cycloheximide cs 16
Nc1c(C(=O)CSc2nnc(Cc3ccccc3)o2)c(=O)[nH]c(=O)n1C1CC1	none (no result: Shiga inhibitor, Cycloheximide cs)
N#C/C(=C\C=C\c1ccccc1[N+](=O)[O-])c1nc(-c2ccc3c(c2)OCO3)cs1	none
COc1cc([N+](=O)[O-])ccc1NC(=S)NCc1ccccn1	none
O=C1CCCC/C=C\C[C@H](CC(=O)N(CCO)Cc2ccccc2)C(=O)N2CCC[C@@H]2CO1	none (no result: Shiga inhibitor, AmpC detergent, Cycloheximide cs)
CC(=O)Nc1ccccc1C(=O)OCC(=O)c1ccc2c(c1)OCCO2	Shiga inhibitor 98, Cycloheximide cs 32
COCc1cc(CN2CCN(Cc3ccsc3)C(CCO)C2)ccc1OC (centres undefined)	none
CSCCC(C(=O)NCc1ccccc1)n1c(Cc2cc(F)cc(F)c2)nc2ccccc21 (centres undefined)	none (no result: Shiga inhibitor, SARS PLpro yeast, AmpC detergent, AmpC no deterg, Cycloheximide cs)
O=C1NC(c2ccc(Br)cc2)Nc2sc3c(c21)CCC3 (centres undefined)	none
Cc1cccc(NC(=S)NC(=O)c2cccs2)n1	Shiga inhibitor 115, Cycloheximide cs 24
Fc1ccccc1OCCCCCCN1CCCC1	Cycloheximide cs 17
Nc1nc(Nc2ccc(Cl)cc2)nc2ccccc12	Cycloheximide cs 30
Cc1cc(NC2CCCC2)n2ncc(-c3ccccc3)c2n1	Cycloheximide cs 23
COc1cccc(C2C(C(N)=O)=C(C)Nc3nc(CCCO)nn32)c1OC (centres undefined)	AmpC detergent inconclusive
Cc1cc(C(=O)CSc2ncnc3ccccc23)c(C)n1C1CC1	none (no result: Shiga inhibitor, Cycloheximide cs)
Cc1cc(C)c(S(=O)(=O)c2cccc(C(F)(F)F)c2)c(=O)[nH]1	none
Cc1ccc(CNC(=O)[C@H](Cc2ccccc2)NC(=O)c2ccco2)cc1	none (no result: Shiga inhibitor, Cycloheximide cs)
COC(=O)c1cc(-c2ccccc2)nc2nc(SC)[nH]c(=O)c12	none
CCOC(=O)c1c(NC(=O)CSc2nc(-c3ccccc3)cc(C(F)(F)F)n2)sc(C)c1C	none (no result: Shiga inhibitor, SARS PLpro yeast, AMA1 RON2 block, AmpC no deterg, Cycloheximide cs)
CCOC(=O)CC(=O)CSc1nc(-c2cccnc2)cc(C)c1C#N	none
CC(=O)C(=Nc1ccccc1Cl)NNc1ccc(Cl)cc1	AMA1 RON2 block 20µM
CN(C)CCN(C(=O)c1ccc2ccccc2c1)c1nc2ccc(F)cc2s1	Cycloheximide cs 18
c1ccc(COc2cccc(CNCc3ccccn3)c2)cc1	Shiga inhibitor 64.8, Cycloheximide cs 33.6
CC(c1ccccc1)n1c(Cn2ncc3ccccc3c2=O)n[nH]c1=S (centres undefined)	none
CC(C)OC(=O)Cc1nc2sc(-c3ccccc3)cc2c(=O)[nH]1	Shiga inhibitor 69, Cycloheximide cs 61
O=C(N[C@@H]1CN2CCC1CC2)c1cc(Cl)cc2[nH]cnc12	none (no result: SARS PLpro yeast, AmpC detergent, AMA1 RON2 block, AmpC no deterg)
